This passage reports binding signal results from publication PMC8384837, “Expanding the binding specificity for RNA recognition by a PUF domain”.

Assay in all cases: yeast three-hybrid, YBZ-1, SC-Leu-His + 0.5 mM 3-AT, 4 days
Settings in all cases: tags: N-Gal4 AD-HA kept; label: inside an RPR1-promoter hybrid RNA with tandem MS2 sites; ssRNA

One experiment has as its target PUM1 PUF domain R3-GCR (Homo sapiens, UniProt Q14671 828-1176, C935G;R936C;Q939R). In short, it runs like this: (§1)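 The interaction score is the logarithmic change in variant frequency from input to selection. It uses log2, with a pseudocount of 1 for absent variants, and frequencies came from PCR-amplified, Illumina-sequenced repeat regions. The libraries were Pumilio-1 PUF domains randomized at the three base-contacting residues per repeat, co-expressed with matching RNA elements in strain YBZ-1 (LexA–MS2 coat fusion, HIS3 reporter). Plating lasted four days on SC-Leu (input) or SC-Leu-His + 0.5 mM 3-AT (selection).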

A further experiment concerns the target T1, PUM1 PUF domain R6-SFC (Homo sapiens, UniProt Q14671 828-1176, N1043S;Y1044F;Q1047C).
T1 sequence: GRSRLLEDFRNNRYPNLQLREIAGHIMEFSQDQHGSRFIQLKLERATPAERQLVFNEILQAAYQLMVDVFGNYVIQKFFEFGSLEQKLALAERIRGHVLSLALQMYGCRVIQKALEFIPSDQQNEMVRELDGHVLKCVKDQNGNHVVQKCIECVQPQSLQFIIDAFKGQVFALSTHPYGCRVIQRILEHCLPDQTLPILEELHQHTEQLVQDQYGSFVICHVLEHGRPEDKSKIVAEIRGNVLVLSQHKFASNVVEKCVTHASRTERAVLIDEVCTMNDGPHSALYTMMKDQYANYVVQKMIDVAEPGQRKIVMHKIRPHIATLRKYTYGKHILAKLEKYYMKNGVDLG
In short, it runs like this:
as §1

In a further experiment the target is PUM1 PUF domain R4-ANG (Homo sapiens, UniProt Q14671 828-1176, N971A;H972N;Q975G). In short, it runs like this: as §1
The target of another experiment is PUM1 PUF domain R8-RHQ (Homo sapiens, UniProt Q14671 828-1176, N1122R;Y1123H). The method, boiled down:
as §1

The next experiment concerns the target PUM1 PUF domain R4-GYV (Homo sapiens, UniProt Q14671 828-1176, N971G;H972Y;Q975V). The method, boiled down:
as §1

For the next experiment, the target named is PUM1 PUF domain R3-RNG (Homo sapiens, UniProt Q14671 828-1176, C935R;R936N;Q939G). The method, boiled down:
as §1

Another experiment addresses PUM1 PUF domain R5-FNS (Homo sapiens, UniProt Q14671 828-1176, C1007F;R1008N;Q1011S). In short, it runs like this:
as §1

The target in another experiment is PUM1 PUF domain R5-RNA (Homo sapiens, UniProt Q14671 828-1176, C1007R;R1008N;Q1011A). In short, it runs like this: as §1
The next experiment has as its target PUM1 PUF domain R5-RQE (Homo sapiens, UniProt Q14671 828-1176, C1007R;R1008Q;Q1011E). The method, boiled down:
as §1

The target of the next experiment is PUM1 PUF domain R1-SGD (Homo sapiens, UniProt Q14671 828-1176, R864G;Q867D). In short, it runs like this:
as §1

As for “GGCUAGAACUAGUGGAUCCCCCGGCGCCCGGCGGCUCGAGCCCGGGUAAGUGUAAGUAGUCUGCAUGCCGCCGGGCGCCAUGCCUGCAGGUCGACUCUAGAAAACAUG”, the binding signal with PUM1 PUF domain R3-GCR is 3.87 log2 enrichment (interaction score).
As to “GGCUAGAACUAGUGGAUCCCCCGGCGCCCGGCGGCUCGAGCCCGGGUAAGUGUAAAUAGUCUGCAUGCCGCCGGGCGCCAUGCCUGCAGGUCGACUCUAGAAAACAUG”, the binding signal with PUM1 PUF domain R6-SFC was 4.7 log2 enrichment (interaction score); in the experiment with PUM1 PUF domain R3-GCR, 0.62 log2 enrichment (interaction score); with PUM1 PUF domain R4-ANG it was 0.25 log2 enrichment (interaction score); with PUM1 PUF domain R8-RHQ it was 3.7 log2 enrichment (interaction score).
With “GGCUAGAACUAGUGGAUCCCCCGGCGCCCGGCGGCUCGAGCCCGGGUAAGUGUACAUAGUCUGCAUGCCGCCGGGCGCCAUGCCUGCAGGUCGACUCUAGAAAACAUG”, the binding signal with PUM1 PUF domain R4-GYV is 7.46 log2 enrichment (interaction score); with PUM1 PUF domain R4-ANG it was 3.65 log2 enrichment (interaction score).
As to “GGCUAGAACUAGUGGAUCCCCCGGCGCCCGGCGGCUCGAGCCCGGGUAAGUGUAAUUAGUCUGCAUGCCGCCGGGCGCCAUGCCUGCAGGUCGACUCUAGAAAACAUG”, the results for the binding signal with PUM1 PUF domain R3-GCR and in the experiment with PUM1 PUF domain R3-RNG were 2.22 log2 enrichment (interaction score) and 3.75 log2 enrichment (interaction score), respectively.
With “GGCUAGAACUAGUGGAUCCCCCGGCGCCCGGCGGCUCGAGCCCGGGUAAGCGUAAAUAGUCUGCAUGCCGCCGGGCGCCAUGCCUGCAGGUCGACUCUAGAAAACAUG”, in the experiment with PUM1 PUF domain R8-RHQ, the binding signal is 5.53 log2 enrichment (interaction score).
Consider “GGCUAGAACUAGUGGAUCCCCCGGCGCCCGGCGGCUCGAGCCCGGGUAAGUGUUAAUAGUCUGCAUGCCGCCGGGCGCCAUGCCUGCAGGUCGACUCUAGAAAACAUG”, for which the binding signal with PUM1 PUF domain R5-FNS was 3.5 log2 enrichment (interaction score); in the experiment with PUM1 PUF domain R5-RNA it was 2.33 log2 enrichment (interaction score).
On to “GGCUAGAACUAGUGGAUCCCCCGGCGCCCGGCGGCUCGAGCCCGGGUAAGUGUAUAUAGUCUGCAUGCCGCCGGGCGCCAUGCCUGCAGGUCGACUCUAGAAAACAUG”, for which the binding signal in the experiment with PUM1 PUF domain R4-ANG was 2.57 log2 enrichment (interaction score).
Turning to “GGCUAGAACUAGUGGAUCCCCCGGCGCCCGGCGGCUCGAGCCCGGGUAAGUGUCAAUAGUCUGCAUGCCGCCGGGCGCCAUGCCUGCAGGUCGACUCUAGAAAACAUG”, the binding signal was 2.56 log2 enrichment (interaction score) with PUM1 PUF domain R5-RNA and 3.37 log2 enrichment (interaction score) in the experiment with PUM1 PUF domain R5-RQE.
For “GGCUAGAACUAGUGGAUCCCCCGGCGCCCGGCGGCUCGAGCCCGGGUAAGUGUAAAUGGUCUGCAUGCCGCCGGGCGCCAUGCCUGCAGGUCGACUCUAGAAAACAUG”, the binding signal in the experiment with PUM1 PUF domain R1-SGD is 5.76 log2 enrichment (interaction score).
